# What was measured:
# Assay in all cases: DAPPL (digital affinity profiling via proximity ligation, sequencing); 10 mM Tris-HCl pH 7.5, 50 mM NaCl, 1 mM DTT, 4% glycerol, room temperature, 30 min; GST-TFs on glutathione beads, 16-mer random dsDNA library, 0.1% formaldehyde crosslink after washing; high values mean tight binding
# FLI1 = target: T1, FLI1 (Homo sapiens, UniProt Q01543 1-452); conditions: protein: recombinant; tags: N-terminal GST; dsDNA, one strand shown
# T1 sequence: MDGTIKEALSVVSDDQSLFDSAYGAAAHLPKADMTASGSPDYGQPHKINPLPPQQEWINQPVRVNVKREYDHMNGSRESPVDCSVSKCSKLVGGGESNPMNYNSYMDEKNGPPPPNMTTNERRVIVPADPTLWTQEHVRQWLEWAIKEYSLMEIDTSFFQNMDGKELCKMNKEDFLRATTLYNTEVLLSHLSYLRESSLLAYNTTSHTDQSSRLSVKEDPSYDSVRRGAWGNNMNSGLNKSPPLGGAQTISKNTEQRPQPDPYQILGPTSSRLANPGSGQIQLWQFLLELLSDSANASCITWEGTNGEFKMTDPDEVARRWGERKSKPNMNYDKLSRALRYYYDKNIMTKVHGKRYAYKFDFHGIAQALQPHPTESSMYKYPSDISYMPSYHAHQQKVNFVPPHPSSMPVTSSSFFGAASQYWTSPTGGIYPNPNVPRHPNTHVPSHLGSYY
# Method in brief: (§1)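 After expression in yeast as GST fusions, human transcription factors were bound to glutathione beads, DNA-barcoded and mixed with a tag-only sample. The pools were incubated with 200 nmole of a 16-mer random double-stranded DNA library in Tris/NaCl/DTT/glycerol buffer (30 min, room temperature), washed and crosslinked with 0.1% formaldehyde. Proximity ligation with BsaI/T4 ligase ran for 1 h at 37 °C, before PCR amplification and sequencing on an Illumina NextSeq500. Binding signal is a hexamer's read frequency for a factor divided by its frequency for the tag-only sample.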
# ELK1 = target: T2, ELK1 (Homo sapiens, UniProt P19419 1-428); conditions: protein: recombinant; tags: N-terminal GST; dsDNA, one strand shown
# T2 sequence: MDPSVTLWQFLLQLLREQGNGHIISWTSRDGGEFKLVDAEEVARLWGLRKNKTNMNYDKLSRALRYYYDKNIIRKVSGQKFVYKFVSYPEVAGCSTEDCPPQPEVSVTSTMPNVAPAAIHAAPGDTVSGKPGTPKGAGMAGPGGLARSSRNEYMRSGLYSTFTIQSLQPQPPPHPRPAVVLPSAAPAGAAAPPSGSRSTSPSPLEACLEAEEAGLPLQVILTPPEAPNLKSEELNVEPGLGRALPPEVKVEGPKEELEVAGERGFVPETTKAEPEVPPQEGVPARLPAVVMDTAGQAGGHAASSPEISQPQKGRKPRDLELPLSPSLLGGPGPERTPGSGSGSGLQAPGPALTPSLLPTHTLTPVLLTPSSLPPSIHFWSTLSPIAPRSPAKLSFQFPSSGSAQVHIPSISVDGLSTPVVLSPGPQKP
# Method in brief: as §1
# GABPA = target: T3, GABPA (Homo sapiens, UniProt Q06546 1-454); conditions: protein: recombinant; tags: N-terminal GST; dsDNA, one strand shown
# T3 sequence: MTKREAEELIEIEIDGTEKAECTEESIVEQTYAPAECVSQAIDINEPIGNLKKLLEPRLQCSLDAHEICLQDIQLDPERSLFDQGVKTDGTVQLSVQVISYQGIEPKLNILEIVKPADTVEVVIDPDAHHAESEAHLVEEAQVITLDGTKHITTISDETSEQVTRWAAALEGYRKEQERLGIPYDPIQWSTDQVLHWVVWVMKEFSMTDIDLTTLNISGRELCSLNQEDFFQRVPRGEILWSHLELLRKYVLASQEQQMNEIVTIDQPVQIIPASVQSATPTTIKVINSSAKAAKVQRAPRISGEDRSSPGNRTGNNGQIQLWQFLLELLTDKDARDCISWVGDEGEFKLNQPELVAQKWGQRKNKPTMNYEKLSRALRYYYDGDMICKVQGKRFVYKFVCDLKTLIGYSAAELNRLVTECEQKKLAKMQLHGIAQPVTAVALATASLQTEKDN
# Method in brief: as §1
# ERG = target: T4, ERG (Homo sapiens, UniProt P11308 1-479); conditions: protein: recombinant; tags: N-terminal GST; dsDNA, one strand shown
# T4 sequence: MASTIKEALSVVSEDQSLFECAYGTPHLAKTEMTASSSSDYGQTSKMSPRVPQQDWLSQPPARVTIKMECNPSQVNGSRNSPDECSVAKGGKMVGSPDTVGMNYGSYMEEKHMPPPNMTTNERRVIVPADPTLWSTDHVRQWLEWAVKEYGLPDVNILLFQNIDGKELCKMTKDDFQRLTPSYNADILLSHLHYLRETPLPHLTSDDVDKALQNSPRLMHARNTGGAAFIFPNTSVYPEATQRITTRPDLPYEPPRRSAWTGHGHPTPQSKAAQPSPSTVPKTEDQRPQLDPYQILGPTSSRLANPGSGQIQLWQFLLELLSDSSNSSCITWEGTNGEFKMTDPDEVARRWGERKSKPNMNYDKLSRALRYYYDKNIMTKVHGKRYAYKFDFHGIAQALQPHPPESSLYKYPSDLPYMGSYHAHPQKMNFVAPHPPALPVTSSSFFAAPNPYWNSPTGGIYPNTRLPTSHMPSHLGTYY
# Method in brief: as §1
# ELF1 = ELF1 (Homo sapiens, UniProt P32519 1-619); conditions: protein: recombinant; tags: N-terminal GST; dsDNA, one strand shown
# Method in brief: as §1
# EHF = target: T5, EHF (Homo sapiens, UniProt Q9NZC4 1-300); conditions: protein: recombinant; tags: N-terminal GST; dsDNA, one strand shown
# T5 sequence: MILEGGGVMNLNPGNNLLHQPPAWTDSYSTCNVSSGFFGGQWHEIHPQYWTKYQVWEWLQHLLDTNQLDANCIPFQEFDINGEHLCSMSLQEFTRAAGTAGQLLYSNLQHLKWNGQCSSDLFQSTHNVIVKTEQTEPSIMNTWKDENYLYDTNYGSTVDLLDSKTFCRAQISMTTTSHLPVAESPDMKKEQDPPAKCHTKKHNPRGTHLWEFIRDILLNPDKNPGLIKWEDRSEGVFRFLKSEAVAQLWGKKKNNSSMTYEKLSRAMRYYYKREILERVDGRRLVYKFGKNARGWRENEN
# Method in brief: as §1
# SPI1 = SPI1 (Homo sapiens, UniProt P17947 1-270); conditions: protein: recombinant; tags: N-terminal GST; dsDNA, one strand shown
# Method in brief: as §1
# SPIB = SPIB (Homo sapiens, UniProt Q01892 1-262); conditions: protein: recombinant; tags: N-terminal GST; dsDNA, one strand shown
# Method in brief: as §1
# ELK3 = target: T6, ELK3 (Homo sapiens, UniProt P41970 1-407); conditions: protein: recombinant; tags: N-terminal GST; dsDNA, one strand shown
# T6 sequence: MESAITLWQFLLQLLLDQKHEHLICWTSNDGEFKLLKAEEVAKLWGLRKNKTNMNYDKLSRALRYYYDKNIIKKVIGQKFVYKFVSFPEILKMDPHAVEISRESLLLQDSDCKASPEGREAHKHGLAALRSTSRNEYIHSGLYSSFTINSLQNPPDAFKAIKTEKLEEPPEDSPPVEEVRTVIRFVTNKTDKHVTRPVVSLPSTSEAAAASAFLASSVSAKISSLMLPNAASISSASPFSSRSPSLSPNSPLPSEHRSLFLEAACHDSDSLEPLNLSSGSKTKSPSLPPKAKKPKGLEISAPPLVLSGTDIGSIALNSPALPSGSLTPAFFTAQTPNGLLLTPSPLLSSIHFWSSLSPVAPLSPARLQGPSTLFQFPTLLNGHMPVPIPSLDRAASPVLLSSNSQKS
# Method in brief: as §1
# FEV = target: T7, FEV (Homo sapiens, UniProt Q99581 1-238); conditions: protein: recombinant; tags: N-terminal GST; dsDNA, one strand shown
# T7 sequence: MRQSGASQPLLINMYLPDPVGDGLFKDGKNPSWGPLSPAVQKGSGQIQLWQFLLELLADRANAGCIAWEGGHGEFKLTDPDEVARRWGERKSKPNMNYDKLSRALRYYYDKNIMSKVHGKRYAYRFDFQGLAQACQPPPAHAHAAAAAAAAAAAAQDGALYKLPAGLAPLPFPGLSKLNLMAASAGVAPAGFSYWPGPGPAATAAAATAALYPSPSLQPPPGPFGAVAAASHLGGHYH
# Method in brief: as §1
# ETV5 = ETV5 (Homo sapiens, UniProt P41161 1-510); conditions: protein: recombinant; tags: N-terminal GST; dsDNA, one strand shown
# Method in brief: as §1
# HSF1 = HSF1 (Homo sapiens, UniProt Q00613 1-529); conditions: protein: recombinant; tags: N-terminal GST; chain copies: 3; dsDNA, one strand shown
# Method in brief: as §1
# SPIC = target: T8, SPIC (Homo sapiens, UniProt Q8N5J4 1-248); conditions: protein: recombinant; tags: N-terminal GST; dsDNA, one strand shown
# T8 sequence: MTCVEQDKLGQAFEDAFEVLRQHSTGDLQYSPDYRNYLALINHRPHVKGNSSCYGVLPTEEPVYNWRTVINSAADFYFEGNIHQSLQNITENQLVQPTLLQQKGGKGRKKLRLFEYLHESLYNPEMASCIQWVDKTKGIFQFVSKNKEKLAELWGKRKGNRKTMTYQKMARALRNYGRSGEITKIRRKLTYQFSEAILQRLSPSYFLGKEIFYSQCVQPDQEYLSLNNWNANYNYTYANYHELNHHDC
# Method in brief: as §1
# ELF4 = ELF4 (Homo sapiens, UniProt Q99607 1-663); conditions: protein: recombinant; tags: N-terminal GST; dsDNA, one strand shown
# Method in brief: as §1
# ELK4 = target: T9, ELK4 (Homo sapiens, UniProt P28324-2 1-405); conditions: protein: recombinant; tags: N-terminal GST; dsDNA, one strand shown
# T9 sequence: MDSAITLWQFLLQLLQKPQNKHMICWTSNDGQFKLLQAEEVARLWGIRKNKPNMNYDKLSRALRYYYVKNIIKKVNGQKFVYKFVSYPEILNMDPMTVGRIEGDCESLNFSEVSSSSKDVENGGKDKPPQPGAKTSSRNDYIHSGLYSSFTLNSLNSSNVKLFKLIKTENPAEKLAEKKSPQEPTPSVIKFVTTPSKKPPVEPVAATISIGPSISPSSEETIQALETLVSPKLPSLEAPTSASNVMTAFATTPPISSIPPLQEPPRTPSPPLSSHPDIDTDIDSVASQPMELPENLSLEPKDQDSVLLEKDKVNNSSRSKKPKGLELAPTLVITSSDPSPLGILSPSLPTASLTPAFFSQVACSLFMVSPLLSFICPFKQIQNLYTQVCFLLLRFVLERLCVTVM
# Method in brief: as §1
# ETV2 = target: T10, ETV2 (Homo sapiens, UniProt O00321 1-342); conditions: protein: recombinant; tags: N-terminal GST; dsDNA, one strand shown
# T10 sequence: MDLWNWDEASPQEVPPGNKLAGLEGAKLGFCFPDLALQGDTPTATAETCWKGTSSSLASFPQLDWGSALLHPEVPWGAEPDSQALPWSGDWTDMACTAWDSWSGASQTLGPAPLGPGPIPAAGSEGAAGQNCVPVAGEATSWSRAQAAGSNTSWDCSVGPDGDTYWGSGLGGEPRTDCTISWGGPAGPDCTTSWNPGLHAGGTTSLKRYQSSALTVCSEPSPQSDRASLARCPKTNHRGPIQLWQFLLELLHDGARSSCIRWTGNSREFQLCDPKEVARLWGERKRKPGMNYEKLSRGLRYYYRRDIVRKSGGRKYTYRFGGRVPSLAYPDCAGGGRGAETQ
# Method in brief: as §1
# ELF3 = target: T11, ELF3 (Homo sapiens, UniProt P78545 1-371); conditions: protein: recombinant; tags: N-terminal GST; dsDNA, one strand shown
# T11 sequence: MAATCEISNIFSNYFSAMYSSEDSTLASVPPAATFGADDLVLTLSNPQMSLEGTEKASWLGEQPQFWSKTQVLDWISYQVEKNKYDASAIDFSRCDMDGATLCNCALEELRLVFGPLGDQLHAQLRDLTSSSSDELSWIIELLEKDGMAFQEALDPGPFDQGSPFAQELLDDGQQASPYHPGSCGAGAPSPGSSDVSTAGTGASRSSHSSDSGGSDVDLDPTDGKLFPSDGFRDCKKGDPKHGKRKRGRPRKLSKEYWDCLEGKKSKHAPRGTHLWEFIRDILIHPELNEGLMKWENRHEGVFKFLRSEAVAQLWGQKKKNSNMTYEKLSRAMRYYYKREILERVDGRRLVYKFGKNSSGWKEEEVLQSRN
# Method in brief: as §1
# CRX = CRX (Homo sapiens, UniProt O43186 1-299); conditions: protein: recombinant; tags: N-terminal GST; dsDNA, one strand shown
# Method in brief: as §1
# ETV1 = ETV1 (Homo sapiens, UniProt P50549 1-477); conditions: protein: recombinant; tags: N-terminal GST; dsDNA, one strand shown
# Method in brief: as §1
# Chain of SPIB (Q01892 whole entry): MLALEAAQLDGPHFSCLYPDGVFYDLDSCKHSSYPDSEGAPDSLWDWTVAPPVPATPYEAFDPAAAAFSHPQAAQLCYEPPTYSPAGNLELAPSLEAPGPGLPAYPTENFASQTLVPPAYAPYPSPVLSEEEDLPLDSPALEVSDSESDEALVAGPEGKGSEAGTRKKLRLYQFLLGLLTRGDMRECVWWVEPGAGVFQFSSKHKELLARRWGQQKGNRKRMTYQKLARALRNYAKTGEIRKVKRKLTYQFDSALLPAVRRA
# Chain of HSF1 (Q00613 whole entry): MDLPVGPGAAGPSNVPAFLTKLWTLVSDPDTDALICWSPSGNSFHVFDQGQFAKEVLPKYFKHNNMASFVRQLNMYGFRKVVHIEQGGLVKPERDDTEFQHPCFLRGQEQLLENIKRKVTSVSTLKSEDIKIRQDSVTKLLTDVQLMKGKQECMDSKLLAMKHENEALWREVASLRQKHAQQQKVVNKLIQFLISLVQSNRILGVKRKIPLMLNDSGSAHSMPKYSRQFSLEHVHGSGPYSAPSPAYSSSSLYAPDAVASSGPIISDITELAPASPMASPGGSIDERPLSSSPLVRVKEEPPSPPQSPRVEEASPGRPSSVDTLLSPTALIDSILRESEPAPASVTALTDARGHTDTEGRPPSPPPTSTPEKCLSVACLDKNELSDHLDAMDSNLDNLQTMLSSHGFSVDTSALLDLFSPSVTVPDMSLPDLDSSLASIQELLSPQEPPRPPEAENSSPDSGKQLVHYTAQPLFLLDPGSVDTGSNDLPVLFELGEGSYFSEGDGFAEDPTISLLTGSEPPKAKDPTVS
# Chain of ETV1 (P50549 whole entry): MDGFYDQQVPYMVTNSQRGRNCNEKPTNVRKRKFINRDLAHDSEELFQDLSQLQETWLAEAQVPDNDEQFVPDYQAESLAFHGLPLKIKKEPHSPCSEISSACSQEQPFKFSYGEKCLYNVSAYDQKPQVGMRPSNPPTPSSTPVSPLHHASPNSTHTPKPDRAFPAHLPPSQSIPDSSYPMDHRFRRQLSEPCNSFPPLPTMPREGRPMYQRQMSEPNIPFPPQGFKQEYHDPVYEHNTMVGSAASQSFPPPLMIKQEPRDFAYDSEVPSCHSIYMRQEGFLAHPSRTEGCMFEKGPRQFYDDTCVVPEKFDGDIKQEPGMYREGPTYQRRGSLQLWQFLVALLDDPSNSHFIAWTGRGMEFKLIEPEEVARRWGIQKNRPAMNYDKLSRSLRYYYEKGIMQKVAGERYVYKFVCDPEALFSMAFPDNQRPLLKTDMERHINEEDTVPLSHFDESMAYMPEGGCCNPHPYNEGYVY
# Chain of ELF1 (P32519 whole entry): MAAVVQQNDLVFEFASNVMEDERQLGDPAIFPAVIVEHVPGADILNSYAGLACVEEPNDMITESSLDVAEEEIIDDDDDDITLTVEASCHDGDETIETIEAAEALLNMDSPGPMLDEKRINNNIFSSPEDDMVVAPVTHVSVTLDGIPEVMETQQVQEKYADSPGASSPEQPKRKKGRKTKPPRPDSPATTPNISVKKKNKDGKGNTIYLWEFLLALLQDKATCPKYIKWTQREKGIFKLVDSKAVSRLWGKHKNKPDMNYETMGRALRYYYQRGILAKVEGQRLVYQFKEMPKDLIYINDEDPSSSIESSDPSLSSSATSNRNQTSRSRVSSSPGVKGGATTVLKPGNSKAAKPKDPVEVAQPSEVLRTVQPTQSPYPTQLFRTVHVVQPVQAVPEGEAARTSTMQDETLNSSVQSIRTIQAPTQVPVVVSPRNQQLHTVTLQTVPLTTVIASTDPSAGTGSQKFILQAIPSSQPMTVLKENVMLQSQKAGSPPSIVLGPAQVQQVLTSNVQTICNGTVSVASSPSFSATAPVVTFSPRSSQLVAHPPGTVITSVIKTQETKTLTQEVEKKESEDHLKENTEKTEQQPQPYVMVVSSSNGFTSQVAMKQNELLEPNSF
# Chain of ELF4 (Q99607 whole entry): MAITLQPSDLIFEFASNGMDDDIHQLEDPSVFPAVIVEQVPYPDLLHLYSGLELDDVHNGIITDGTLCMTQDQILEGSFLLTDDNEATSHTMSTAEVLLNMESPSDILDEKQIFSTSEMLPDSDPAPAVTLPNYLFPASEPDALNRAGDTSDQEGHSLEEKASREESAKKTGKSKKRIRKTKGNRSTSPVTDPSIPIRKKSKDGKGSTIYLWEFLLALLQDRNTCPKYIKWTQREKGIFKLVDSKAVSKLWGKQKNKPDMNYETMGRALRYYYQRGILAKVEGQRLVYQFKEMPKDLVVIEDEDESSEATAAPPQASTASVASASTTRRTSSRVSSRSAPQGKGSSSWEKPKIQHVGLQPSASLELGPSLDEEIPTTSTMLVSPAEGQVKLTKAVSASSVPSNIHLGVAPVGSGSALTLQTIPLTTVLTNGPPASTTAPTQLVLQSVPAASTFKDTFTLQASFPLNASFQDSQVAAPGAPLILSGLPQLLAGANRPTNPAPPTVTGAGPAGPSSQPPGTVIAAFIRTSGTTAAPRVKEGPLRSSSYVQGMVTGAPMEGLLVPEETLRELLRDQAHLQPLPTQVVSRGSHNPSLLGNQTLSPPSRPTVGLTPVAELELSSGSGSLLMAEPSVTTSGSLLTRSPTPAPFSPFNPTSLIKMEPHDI
# Chain of ETV5 (P41161 whole entry): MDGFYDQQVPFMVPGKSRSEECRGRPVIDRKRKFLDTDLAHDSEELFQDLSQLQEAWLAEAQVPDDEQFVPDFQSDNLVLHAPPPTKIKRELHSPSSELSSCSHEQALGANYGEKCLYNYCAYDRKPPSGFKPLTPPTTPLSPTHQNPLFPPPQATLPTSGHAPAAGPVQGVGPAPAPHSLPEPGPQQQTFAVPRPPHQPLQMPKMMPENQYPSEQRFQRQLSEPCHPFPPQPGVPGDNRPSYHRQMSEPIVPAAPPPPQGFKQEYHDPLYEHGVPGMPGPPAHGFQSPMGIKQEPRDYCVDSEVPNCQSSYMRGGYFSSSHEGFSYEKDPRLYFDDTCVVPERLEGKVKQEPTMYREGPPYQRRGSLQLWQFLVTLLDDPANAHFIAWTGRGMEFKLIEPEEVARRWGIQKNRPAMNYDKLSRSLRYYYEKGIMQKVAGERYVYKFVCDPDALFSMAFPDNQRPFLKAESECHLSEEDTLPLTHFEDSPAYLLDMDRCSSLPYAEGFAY
# Chain of CRX (O43186 whole entry): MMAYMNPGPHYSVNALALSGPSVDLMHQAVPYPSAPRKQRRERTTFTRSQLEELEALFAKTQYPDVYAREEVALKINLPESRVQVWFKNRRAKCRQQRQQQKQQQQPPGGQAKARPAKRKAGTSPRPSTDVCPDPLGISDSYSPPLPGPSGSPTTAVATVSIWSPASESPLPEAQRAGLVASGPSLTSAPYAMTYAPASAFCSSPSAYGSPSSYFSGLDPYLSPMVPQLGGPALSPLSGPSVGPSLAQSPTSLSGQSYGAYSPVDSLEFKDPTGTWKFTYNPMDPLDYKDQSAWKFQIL
sequence,measurement,setting,value
TTGCAA,binding signal,FLI1,"1.14 fold enrichment (6-mer frequency, TF over GST control)"
same,binding signal,ELK1,"1.28 fold enrichment (6-mer frequency, TF over GST control)"
same,binding signal,GABPA,"1.2 fold enrichment (6-mer frequency, TF over GST control)"
same,binding signal,ERG,"1.08 fold enrichment (6-mer frequency, TF over GST control)"
same,binding signal,ELF1,"1.18 fold enrichment (6-mer frequency, TF over GST control)"
same,binding signal,EHF,"1.2 fold enrichment (6-mer frequency, TF over GST control)"
same,binding signal,SPI1,"1.04 fold enrichment (6-mer frequency, TF over GST control)"
same,binding signal,SPIB,"1.15 fold enrichment (6-mer frequency, TF over GST control)"
same,binding signal,ELK3,"1.29 fold enrichment (6-mer frequency, TF over GST control)"
same,binding signal,FEV,"1.12 fold enrichment (6-mer frequency, TF over GST control)"
same,binding signal,ETV5,"1.17 fold enrichment (6-mer frequency, TF over GST control)"
same,binding signal,HSF1,"1.07 fold enrichment (6-mer frequency, TF over GST control)"
same,binding signal,SPIC,"1.09 fold enrichment (6-mer frequency, TF over GST control)"
same,binding signal,ELF4,"1.19 fold enrichment (6-mer frequency, TF over GST control)"
same,binding signal,ELK4,"1.21 fold enrichment (6-mer frequency, TF over GST control)"
same,binding signal,ETV2,"1.22 fold enrichment (6-mer frequency, TF over GST control)"
same,binding signal,ELF3,"1.13 fold enrichment (6-mer frequency, TF over GST control)"
same,binding signal,CRX,"1.12 fold enrichment (6-mer frequency, TF over GST control)"
same,binding signal,ETV1,"1.27 fold enrichment (6-mer frequency, TF over GST control)"

# Source: paper PMC7862700, “An all-to-all approach to the identification of sequence-specific readers for epigenetic DNA modifications on cytosine”
